Assay results taken from PubChem BioAssay AID1159580 (chemical genetic matrix, 2015).
Screen size: about 5,500 compounds; about 2,000 (36%) were called active. About 18% were inconclusive and are not listed. Rule as the data show it: active = normalized growth mostly below about 0.91 (no sharp cut-off); inconclusive = no clear call, values can overlap the other calls; inactive = mostly above about 0.92. The list shows a part of the results.

Experiment: chemical genetic growth profiling, strain panel (AID 1159580);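 also: tested at 20 µM; growth read once vehicle control cultures reached saturation at 30 °C; 1 = growth at the plate median or of vehicle wells; lower values mean less growth of the strain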
Conditions: growth OD

Measured: normalized growth

COc1ccc(-c2coc3c(O)c(OC)ccc3c2=O)cc1
active: S. cerevisiae deletion strains, locus YKL009W, strain mrt4, stronger effect = lower value 0.865 | S. cerevisiae deletion strains, locus YKL068W, stronger effect = lower value 0.94 | S. cerevisiae deletion strains, locus YKL160W, strain elf1, stronger effect = lower value 0.869 | S. cerevisiae deletion strains, locus YKR001C, strain vps1, stronger effect = lower value 0.82 | S. cerevisiae deletion strains, locus YLR039C, strain RIC1, stronger effect = lower value 0.491 | S. cerevisiae deletion strains, locus YLR262C, strain YPT6 (second series), stronger effect = lower value 0.736 | S. cerevisiae deletion strains, locus YLR268W, strain sec22, stronger effect = lower value 0.766 | S. cerevisiae deletion strains, locus YLR320W, strain mms22, stronger effect = lower value 0.827 | S. cerevisiae deletion strains, locus YLR330W, strain CHS5, stronger effect = lower value 0.838 | S. cerevisiae deletion strains, locus YLR418C, strain cdc73, stronger effect = lower value 0.722 | S. cerevisiae deletion strains, locus YML032C, strain rad52, stronger effect = lower value 0.862 | S. cerevisiae deletion strains, locus YML120C, strain ndi1, stronger effect = lower value 0.893 | S. cerevisiae deletion strains, locus YMR078C, strain ctf18, stronger effect = lower value 0.864 | S. cerevisiae deletion strains, locus YMR205C, strain PFK2, stronger effect = lower value 0.824 | S. cerevisiae deletion strains, locus YMR223W, strain ubp8, stronger effect = lower value 0.881 | S. cerevisiae deletion strains, locus YMR307W, strain GAS1, stronger effect = lower value 0.58 | S. cerevisiae deletion strains, locus YNL071W, strain lat1, stronger effect = lower value 0.571 | S. cerevisiae deletion strains, locus YNL298W, strain CLA4, stronger effect = lower value 0.904 | S. cerevisiae deletion strains, locus YNL307C, strain MCK1, stronger effect = lower value 0.595 | S. cerevisiae deletion strains, locus YNL322C, strain KRE1 (second series), stronger effect = lower value 0.839 | S. cerevisiae deletion strains, locus YOL147C, strain pex11, stronger effect = lower value 0.836 | S. cerevisiae deletion strains, locus YOR144C, strain elg1, stronger effect = lower value 0.894 | S. cerevisiae deletion strains, locus YOR184W, strain ser1, stronger effect = lower value 0.708 | S. cerevisiae deletion strains, locus YOR290C, strain snf2, stronger effect = lower value 0.807 | S. cerevisiae deletion strains, locus YPL051W, strain arl3, stronger effect = lower value 0.87 | S. cerevisiae deletion strains, locus YPL078C, strain atp4, stronger effect = lower value 0.836 | S. cerevisiae deletion strains, locus YPR119W, strain clb2, stronger effect = lower value 0.928 | S. cerevisiae deletion strains, locus YPR163C, strain tif3, stronger effect = lower value 0.694 | S. cerevisiae deletion strains, strain wtn01, stronger effect = lower value 0.846 | S. cerevisiae strains, strain wild type, stronger effect = lower value 0.83
inactive: S. cerevisiae deletion strains, locus YKL085W, strain MDH1 (second series), stronger effect = lower value 0.935 | S. cerevisiae deletion strains, locus YKL085W, strain MDH1, stronger effect = lower value 0.935 | S. cerevisiae deletion strains, locus YKL190W, strain CNB1, stronger effect = lower value 0.932 | S. cerevisiae deletion strains, locus YKR026C, strain gcn3, stronger effect = lower value 0.967 | S. cerevisiae deletion strains, locus YKR091W, strain srl3, stronger effect = lower value 0.961 | S. cerevisiae deletion strains, locus YLL001W, strain dnm1, stronger effect = lower value 0.914 | S. cerevisiae deletion strains, locus YLL026W, stronger effect = lower value 0.966 | S. cerevisiae deletion strains, locus YLL041C, strain sdh2, stronger effect = lower value 0.956 | S. cerevisiae deletion strains, locus YLR027C, strain aat2, stronger effect = lower value 0.964 | S. cerevisiae deletion strains, locus YLR058C, strain SHM2, stronger effect = lower value 0.9 | S. cerevisiae deletion strains, locus YLR102C, strain apc9, stronger effect = lower value 0.941 | S. cerevisiae deletion strains, locus YLR113W, strain HOG1, stronger effect = lower value 0.994 | S. cerevisiae deletion strains, locus YLR221C, strain rsa3, stronger effect = lower value 0.957 | S. cerevisiae deletion strains, locus YLR258W, strain gsy2, stronger effect = lower value 0.925 | S. cerevisiae deletion strains, locus YLR342W, strain FKS1 (second series), stronger effect = lower value 0.843 | S. cerevisiae deletion strains, locus YLR342W, strain FKS1, stronger effect = lower value 0.963 | S. cerevisiae deletion strains, locus YLR357W, strain rsc2, stronger effect = lower value 0.899 | S. cerevisiae deletion strains, locus YLR370C, strain arc18, stronger effect = lower value 0.974 | S. cerevisiae deletion strains, locus YLR371W, strain rom2, stronger effect = lower value 0.922 | S. cerevisiae deletion strains, locus YLR384C, strain iki3, stronger effect = lower value 0.989 | S. cerevisiae deletion strains, locus YML016C, strain PPZ1, stronger effect = lower value 0.925 | S. cerevisiae deletion strains, locus YML124C, strain tub3, stronger effect = lower value 0.937 | S. cerevisiae deletion strains, locus YMR058W, strain fet3, stronger effect = lower value 0.952 | S. cerevisiae deletion strains, locus YMR125W, strain sto1, stronger effect = lower value 0.964 | S. cerevisiae deletion strains, locus YMR129W, stronger effect = lower value 0.969 | S. cerevisiae deletion strains, locus YMR231W, strain pep5, stronger effect = lower value 0.987 | S. cerevisiae deletion strains, locus YNL067W, strain RPL9B, stronger effect = lower value 0.959 | S. cerevisiae deletion strains, locus YNL128W, strain TEP1, stronger effect = lower value 0.889 | S. cerevisiae deletion strains, locus YNL183C, strain NPR1, stronger effect = lower value 0.952 | S. cerevisiae deletion strains, locus YNL209W, strain ssb2, stronger effect = lower value 0.948 | S. cerevisiae deletion strains, locus YNL233W, strain BNI4, stronger effect = lower value 0.879 | S. cerevisiae deletion strains, locus YNL248C, strain rpa49, stronger effect = lower value 0.965 | S. cerevisiae deletion strains, locus YNL250W, strain rad50, stronger effect = lower value 0.928 | S. cerevisiae deletion strains, locus YNL271C, strain bni1, stronger effect = lower value 0.941 | S. cerevisiae deletion strains, locus YNL322C, strain KRE1, stronger effect = lower value 0.939 | S. cerevisiae deletion strains, locus YNR049C, strain mso1, stronger effect = lower value 0.995 | S. cerevisiae deletion strains, locus YNR052C, strain pop2, stronger effect = lower value 0.925 | S. cerevisiae deletion strains, locus YOL012C, strain htz1 0.727 | S. cerevisiae deletion strains, locus YOR001W, strain rrp6, stronger effect = lower value 0.974 | S. cerevisiae deletion strains, locus YOR061W, strain CKA2, stronger effect = lower value 0.912 | S. cerevisiae deletion strains, locus YOR069W, strain VPS5, stronger effect = lower value 0.941 | S. cerevisiae deletion strains, locus YOR070C, strain gyp1, stronger effect = lower value 0.994 | S. cerevisiae deletion strains, locus YOR080W, strain dia2, stronger effect = lower value 0.992 | S. cerevisiae deletion strains, locus YOR083W, strain WHI5, stronger effect = lower value 0.902 | S. cerevisiae deletion strains, locus YOR106W, strain vam3, stronger effect = lower value 0.882 | S. cerevisiae deletion strains, locus YOR136W, strain idh2, stronger effect = lower value 0.927 | S. cerevisiae deletion strains, locus YOR231W, strain MKK1, stronger effect = lower value 1.02 | S. cerevisiae deletion strains, locus YOR265W, strain rbl2, stronger effect = lower value 0.984 | S. cerevisiae deletion strains, locus YOR270C, strain vph1, stronger effect = lower value 0.888 | S. cerevisiae deletion strains, locus YOR316C, strain cot1, stronger effect = lower value 0.943 | S. cerevisiae deletion strains, locus YPL106C, strain sse1, stronger effect = lower value 0.903 | S. cerevisiae deletion strains, locus YPL240C, strain hsp82, stronger effect = lower value 0.946 | S. cerevisiae deletion strains, locus YPL256C, strain CLN2, stronger effect = lower value 0.989 | S. cerevisiae deletion strains, locus YPR141C, strain kar3, stronger effect = lower value 0.932 | S. cerevisiae deletion strains, locus YPR167C, strain met16, stronger effect = lower value 0.926
